Bioassay records deposited in PubChem by several laboratories.
Sampled rows, rich in hits. Any-hit rate of the full collection: about 0.5%.
E coli growth-1 – E. coli V3065 growth inhibition, primary screen, counter-screen for AddAB inhibitor project, absorbance, OD600 | inhibition, % at 11.9 µM | 18 h | actives 0.27% (n = 330,000);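 active = inhibition above the campaign's mean inhibition across all tested compounds plus 3 SD, cut at about 9.9% in these data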;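 note: uninfected addAB+ strain grown without phage in ampicillin broth; 0% = DMSO wells and 100% = ciprofloxacin 0.95 µg/ml wells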
Tat export inh – E. coli Tat export inhibitors, primary screen, MC4100, TorA-mCherry reporter, fluorescence, single point | inhibition, % at 10 µM | actives 0.036% (n = 340,000);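 active = mean replicate inhibition at least 50% and at least half of replicates individually reaching 50%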;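 note: exported cargo escapes ClpAP degradation while cytoplasmic cargo is degraded and loses fluorescence; 0% = median of neutral control wells and 100% = median of NaSCN control wells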
E coli growth-2 – E. coli growth inhibition, primary screen, OD600; Escherichia coli growth, 23 h; stronger effect = lower value; OD600 absorbance (concentration not given with the values); actives 0.21% (n = 330,000); AID 1053175, 2014;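 active = OD600 absorbance below the run mean of sample wells minus 3.6 SD, in any replicate, cut at about 0.56 in these data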
AddAB inh – growth inhibition of E. coli expressing H. pylori AddAB, primary screen, AddAB inhibitor project, absorbance; inhibition, % at 11.9 µM; actives 0.29% (n = 330,000); in the data active = inhibition above about 12%;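 note: 0% = vehicle wells of infected cells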
phage Ecoli inh – growth loss of phage-infected E. coli, primary screen, RecBCD inhibitor project, absorbance, with phage, HTS | inhibition, % at 11.9 µM | actives 0.26% (n = 360,000); in the data active = inhibition above about 11%
The depositor's hits bear a star; . = not tested or not shown.

SMILES	E coli growth-1	Tat export inh	E coli growth-2	AddAB inh	phage Ecoli inh
Cc1cc(C)nc(SCC(=O)NN=Cc2ccc3c(c2)OCO3)n1	.	.	0.702	.	.
CCCC(CN1CCCC1CN1C(N)=NCC1Cc1ccccc1)N1CC(C(C)CC)N(CCc2ccc(Cl)c(Cl)c2)C1=N (stereo unspecified)	.	.	0.338*	.	.
Cc1cc(-c2n[nH]c(=S)n2N=C/C(Br)=C/c2ccccc2)n[nH]1	.	.	0.0585*	.	.
O=C(COc1ccc([N+](=O)[O-])cc1)Nc1cc(S(=O)(=O)N2CCCCC2)ccc1N1CCCCC1	-0.7	63.8*	0.721	0.3	4.0
O=C(Nc1cccnc1)Nc1cc(Cl)cc(Cl)c1	4.4	-11.1	0.501*	4.3	9.6
COc1ccc(C=NNc2nc(N3CCCC3)nc(N3CCCC3)n2)cc1O	.	.	0.7	.	.
O=C(CCC(=O)Nc1ccc(Cl)cc1Cl)NN=Cc1ccc([N+](=O)[O-])o1	.	.	0.413*	.	.
CCn1c(C)nc2cc(C(=O)N/N=C/c3ccc(O)c(O)c3O)ccc21	.	10.2	.	.	21.1*
Cc1ccc(Cl)cc1NC(=O)CC(O)(C(F)(F)F)C(F)(F)F	11.3*	16.0	0.583	12.2	8.4
O=C(/C=C/c1ccccc1Cl)c1ccc(O)cc1	-0.5	9.1	0.613	0.6	-1.8
CC(=NN1CCN(c2ccccc2)CC1)c1ccc(O)cc1	.	.	0.686	.	.
CCOC(=O)C1C2COc3ccc(Br)cc3C2N2C(=O)N(c3cccc(F)c3)C(=O)[C@]12C (stereo partly specified)	.	.	0.676	.	.
CCn1cc(C(=O)NCc2cccc(C(F)(F)F)c2)c(=O)c2ccc(C)nc21	0.8	-9.6	0.456*	3.4	-0.7
Cc1cccc2cc(C=NNC(=O)CN3CCCCC3)c(Cl)nc12	.	.	0.663	.	.
Cc1cc(O)c2c(c1O)C(=O)[C@]13C(=C2O)C(=O)[C@@H]2[C@@H](O)[C@H]1[C@@H]1[C@H](O)[C@H]3C(=O)C3=C(O)c4c(O)cc(C)c(O)c4C(=O)[C@]312	9.9*	26.6	0.551	11.9	.
Cc1conc1NC(c1cccs1)c1ccc2cccnc2c1O (stereo unspecified)	13.1*	.	.	12.6*	.
COC(=O)NN=Cc1ccc(OS(=O)(=O)c2ccc(C)cc2)c(OC)c1	.	.	0.696	.	.
CCCCCCCOC(=O)C[N+](C)(C)CCOC1CC2CCC1(C)C2(C)C (stereo unspecified)	.	22.1	0.316*	.	5.1
Cc1ccc2nc(-c3ccccn3)c(Nc3ccccc3C)n2c1	1.4	-28.4	0.502*	0.8	-2.2
COc1ccc(S(=O)(=O)N2CCC(C(=O)NCCc3ccc(OC)c(OC)c3)CC2)cc1	.	.	.	.	0.9
C=CCNc1ncnc2c1[nH]c1ccccc12	3.1	-9.9	0.5*	2.4	6.5
CN(C)CCOc1ccc(-c2c(-c3ccccc3)sc3ccccc23)cc1	-0.8	13.4	0.336*	0.2	2.9
COC(=O)C1CC1C(NC(=O)c1cccnc1)c1ccccc1 (stereo unspecified)	.	.	0.705	.	.
O=C(ON=C1CCCc2occc21)c1ccc(F)cc1	.	.	0.686	.	.
COc1ccc(NC(=O)CSc2nnc(Cc3cccn3C)n2-c2ccc(OC)cc2)cc1	0.2	3.6	0.721	2.7	1.7
SMILES	E coli growth-1	Tat export inh	E coli growth-2	AddAB inh	phage Ecoli inh
CCOC(=O)c1cn(-c2ccc([N+](=O)[O-])cc2)c2cc(Cl)c([N+](=O)[O-])cc2c1=O	3.1	-3.2	0.642	1.9	3.6
CNC[C@@H](CC1CCCCC1)NC[C@H](CC(C)C)NCCc1cccc(C(F)(F)F)c1	-1.7	5.5	.	-0.2	3.8
O=C(CN1CCCCCC1)NN=Cc1cccc(Cl)c1	.	.	0.671	.	.
CCCn1c(NC(=O)c2cccc(C)c2C)nc2ccccc21	-3.6	7.6	0.665	-2.3	.
O=C(O)c1cccc(NC(=NS(=O)(=O)c2ccccc2)c2ccccc2)c1	.	.	0.691	.	.
O=C(Nc1cccs1)Nc1ccc(Br)cc1F	3.8	-5.1	0.485*	5.3	10.7
C=CC[n+]1ccc(/C=C2\C=Cc3cc(C)ccc3N2CC)c2ccccc21	.	-172.9	0.435*	.	.
O=C(NN=Cc1ccc([N+](=O)[O-])o1)C1CC1	.	.	0.0645*	.	.
O=C(NCCc1cccc(F)c1)C1CCC(=O)N(CCCc2ccccc2)C1 (stereo unspecified)	1.5	3.0	0.701	1.6	0.6
Cc1onc(-c2c(Cl)cccc2Cl)c1C(=O)NN=C(N)COc1ccc(Cl)cc1	.	.	0.7	.	.
CCOc1cccc(/C=N/Nc2ccc(S(=O)(=O)N(CC)CC)cn2)c1O	11.6*	-5.2	.	11.6	13.3*
CCOc1ccc(N(CC(=O)Nc2ccc(C)cc2)S(=O)(=O)c2c(C)noc2C)cc1	0.4	12.2	0.757	4.0	18.0*
CC(C)(C)C1C=C(C(=O)NCc2nc3ccccc3[nH]2)OC(OCc2ccc(CO)cc2)C1 (stereo unspecified)	.	.	0.666	.	.
CCOC1OC(C(=O)O)=CC(C2CCCCC2)C1CCCO (stereo unspecified)	.	.	0.689	.	.
COc1ccc(-c2sc3ccccc3c2-c2ccc(OCCN(C)C)cc2)cc1	-2.9	0.8	0.475*	1.8	2.5
Cc1ccc(-n2[nH]c(C)c(C=Nc3ccc(S(=O)(=O)Nc4nccs4)cc3)c2=O)c(C)c1	5.7	.	0.614	12.6*	.
c1ccc2c(c1)CCC2=NNc1nc2ccccc2[nH]1	.	.	0.464*	.	.
O=C(NN=Cc1c(Cl)cccc1Cl)c1cccc(F)c1	.	.	0.7	.	.
CCOCCCNc1ncnc2c1[nH]c1ccccc12	1.7	-1.1	0.692	3.4	2.5
O=C(CCN1CCOCC1)NNC(=S)NC(=O)c1ccccc1	-0.2	-14.6	0.528*	3.9	-4.2
CC(=NNC(=O)c1cc2c(s1)CCC(C)C2)c1ccc[nH]1 (stereo unspecified)	.	.	0.71	.	.
O=C(NN=Cc1ccc([N+](=O)[O-])o1)c1ccc(O)cc1	.	.	0.405*	.	.
COC(=O)C1C(O)C(C)C(O)C(C)(O)/C=C\C=C(/C)C(=O)Nc2c(C)c(OC(C)=O)c3c(c2O)C(=O)C(C)=C2OCOC(=C23)/C(C)=C/C(C)(O)C(O)C(C)C1O (stereo unspecified)	-2.2	65.0*	.	0.3	7.5
Cc1ccc(S(=O)(=O)N=Cc2c(O)ccc3ccccc23)cc1	.	.	0.633	.	.
CC(=O)N1CCc2c(sc(NC(=O)c3ccc([N+](=O)[O-])o3)c2C#N)C1	.	2.8	0.67	.	7.8
Fc1ccc(NC(=S)Nc2ccc(Cl)cc2)cc1	-0.6	6.6	0.52*	1.3	5.9
